From PubChem BioAssay (EPA / NIEHS)
Some compounds were tested as several samples or in several runs, with calls that do not always agree. Active and inactive are the calls of the source. How the source made its calls: active means hit-call score of the fitted dose curve at least 0.9, where 1 is the maximum; inactive means score below 0.9.

These compounds were tested on Interleukin-8 (IL8), CXCL8 (gene 3576) (assay: BSK_MyoF_IL8: BioMAP Diversity Plus: MyoF Assay for Interleukin-8 (IL8) Biomarker Activity (AID 2284261)). Details: primary human lung fibroblasts.
Summary of the method: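 DMSO-normalised, upward-fitted IL-8 ELISA signal; human lung fibroblasts, 24 h chemical treatment.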
For `CC(C)[N+](C)(CCOC(=O)C1c2ccccc2Oc2ccccc21)C(C)C`, the outcome was “inactive”.
In the case of `CCN1CN(CC)CN(CC)C1`, the outcome is reported as “inactive”.
`CCCCCCOC(=O)CCCCC(=O)OCCCCCC` was tested, and the outcome was “inactive”.
In the case of `COC(OC)(C(=O)c1ccccc1)c1ccccc1`, the outcome is reported as “inactive”.
With `CCOC(=O)C1=NOC(c2ccccc2)(c2ccccc2)C1` the outcome was “inactive”.
With `CCc1cccc(C)c1N(C(=O)CS(=O)(=O)O)C(C)COC` (centres undefined) the outcome was “inactive”.
In the case of `C=CCCCCCCCCC=O`, the outcome is reported as “inactive”.
In the case of `CCCCCCCCCCCC(C)=O`, the outcome is reported as “inactive”.
For `Nc1cccc(N)n1`, the outcome was “inactive”.
With `CC/C=C\C/C=C\C/C=C\CCCCCCCC(=O)OC` the AC50 was 20 µM (active).
For `CCCCC1C(=O)N(c2ccccc2)N(c2ccccc2)C1=O`, the outcome was “inactive”.
In the case of `CCCCCCC=O`, the outcome is reported as “inactive”.
In the case of `c1ccc2sc(SSN3CCOCC3)nc2c1`, the outcome is reported as “inactive”.
In the case of `O=C1CCCCCCCCCCCN1`, the outcome is reported as “inactive”.
`CCCCCC1=CCCC1=O` was tested, and the outcome was “inactive”.
In the case of `O=C(Oc1ccccc1)c1ccccc1C(=O)Oc1ccccc1`, the outcome is reported as “inactive”.
For `CC(C)c1cccc(C(C)C)c1N`, the outcome was “inactive”.
With `O=C1CCCCCCCCCCC1` the outcome was “inactive”.
For `COc1ccc(C(=O)/C(Br)=C\C(=O)O)cc1`, the AC50 was 3.97 µM (active) and the outcome was “inactive”.
In the case of `C=CC(=O)NC(C)(C)C`, the outcome is reported as “inactive”.
In the case of `CC(C)CCCCCOC(=O)CS`, the outcome is reported as “inactive”.
For `CC/C=C\CCOC(=O)c1ccccc1O`, the outcome was “inactive”.
For `c1ccc2c(c1)[nH]c1ccccc12`, the outcome was “inactive”.
For `C=C(C)C(=O)OCCCCCCCCCCCC`, the outcome was “inactive”.
For `O=C(Cl)c1c(Cl)c(Cl)c(C(=O)Cl)c(Cl)c1Cl`, the outcome was “inactive”.
`CCOC(=O)/C=C\C(=O)OCC` was tested, and the outcome was “inactive”.
`CC1(C)CC(O)CC(C)(C)N1[O]` was tested, and the outcome was “inactive”.
In the case of `C=CC(=O)OCCCCCCCC(C)C`, the outcome is reported as “inactive”.
